# Laboratory results published in PubChem BioAssay (EPA / NIEHS).
# Inconclusive results are not listed. Active and inactive are the calls of the source. The calls were made as follows: active = hit-call score of the fitted dose curve at least 0.9, where 1 is the maximum; inconclusive = response in the unintended direction; inactive = score below 0.9.
# Assay: CCTE_Shafer_MEA_dev_active_electrodes_number: CCTE's Neural Network Formation Assay for Number of Active Electrodes, Shafer Lab (AID 2284040);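 as to AC50: potency for loss of active electrodes versus DMSO so lower counts are hits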
# Protocol: CCTE_Shafer_MEA_dev assay is conducted using Axion Biosystems 48 well microelectrode array (MEA) plates and Maestro recording system. Each well of the MEA plate contains a grid of 16 microelectrodes embedded in the culture surface. Electrically active cells, such as neurons, can be cultured over the electrodes, and electrical activity in these cells can be recorded extracellularly. The spontaneous firing of neurons is captured from each electrode on a microsecond timescale providing both temporally and spatially precise data. […] The CCTE_Shafer_MEA_dev assay uses primary cultures of rat cortical neurons. Recordings are made on days post-plating 5, 7, 9 and 12. As these cultures mature over time, neural networks develop functional activity and form cohesive networks in which electrical activity can be highly coordinated. CCTE_Shafer_MEA_dev_active_electrodes_number is 1 of 19 assay components of the CCTE_Shafer_MEA_dev assay. It measures the number of electrodes in a well with a mean firing rate of at least 5 spikes (action potential firings) per minute during a recording in a microelectrode array (MEA) using Axion Biosystems Maestro 768 channel amplifier with the AxIS adaptive spike detector. To collapse across multiple recordings made on days post-plating 5, 7, 9 and 12, the trapezoidal area-under-the-curve of the component is calculated.Data from the assay component CCTE_Shafer_MEA_dev_active_electrodes_number was analyzed into 1 assay endpoint. This assay endpoint, CCTE_Shafer_MEA_dev_active_electrodes_number, was analyzed in the negative analysis fitting direction relative to DMSO as the negative control and baseline of activity. Using a type of functional reporter, gain or loss-of-signal activity can be used to understand electrical activity.
# On the day prior to culture, each well was coated thoroughly with 150 uL of 0.05% polyethyleneimine (PEI, Sigma Cat P3143) in 50 mM HEPES (Sigma Cat H7523) at a pH of 8. The plate was incubated at 37C for one hour. PEI was rinsed out with 500 uL of sterile water three times. Plates were stored at 4C until the day of culture. This culture was plated at a seeding density of 1.5 x 10^5 cells/well on a 48-well MEA plate, prepared as described above. Cells were administered via a 25 uL media/laminin ([…]; Sigma Cat L2020-1MG) drop directly onto the microelectrode array, as adding the cells with the laminin results in better attachment than pre-coating with laminin. After 2 hours, an additional 475 uL of cortical media was added and the cells returned to the incubator. Exposure starts at day 0 of plating and is continued over twelve days of network development until the experiment is terminated. Cells are fed with fresh medium on DIV 5 and 9, following the recordings on those days. The entire volume of media in the well is exchanged and any vehicle or compound treatment is renewed. Complete details are found in OP-NHEERL/ISTD/SBB/TJS/2015-03-r0 (available on request, email shafer.tim@epa.gov). Measurement of the electrical activity is non-invasive, and recordings can be made from the same plate over multiple different days of the culture. In cortical neurons, this allows for the measurement of extracellular action potentials over the period during which networks form in the MEA plate.
Structure (SMILES),outcome,AC50
Cn1c(=O)c2c(ncn2C)n(C)c1=O,inactive,
COc1ccc(-n2nc(C(F)F)cc2-c2ccc(S(C)=O)cc2)cc1 (stereo not given),,10 µM (active)
NC(=O)NO,inactive,
O=P(OC(CCl)CCl)(OC(CCl)CCl)OC(CCl)CCl,inactive,
CCC(C)(C)C(=O)O[C@H]1C[C@@H](C)C=C2C=C[C@H](C)[C@H](CC[C@@H]3C[C@@H](O)CC(=O)O3)[C@H]21,,0.801 µM (active)
O=C1CCC(N2C(=O)c3ccccc3C2=O)C(=O)N1 (stereo not given),inactive,
Nc1nc2ncc(CNc3ccc(C(=O)N[C@@H](CCC(=O)O)C(=O)O)cc3)nc2c(=O)[nH]1,inactive,
CC[C@H](C)C(=O)O[C@H]1C[C@@H](C)C=C2C=C[C@H](C)[C@H](CC[C@@H]3C[C@@H](O)CC(=O)O3)[C@H]21,,1.76 µM (active)
CNCc1ccc(NC(=O)c2c[nH]c3c2C(=O)CCC3)cc1,,1.98 µM (active)
CC[C@H]1OC(=O)[C@H](C)[C@@H](O[C@H]2C[C@@](C)(OC)[C@@H](O)[C@H](C)O2)[C@H](C)[C@@H](O[C@@H]2O[C@H](C)C[C@H](N(C)C)[C@H]2O)[C@](C)(O)C[C@@H](C)C(=O)[C@H](C)[C@@H](O)[C@]1(C)O,inactive,
